Data on 16 molecules can be found in PubChem BioAssay.

Assay [1] can be described thus: sensitizers of A549 cells to miR-34 induction, primary screen, imaging, A549 dox-inducible miR-34, nuclei and caspase counts (AID 1347080;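 active = compounds whose cell count with miR-34 switched on is under 0.7 times the count with it off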). To be noted: A549 miR-34 inducible, Hoechst nuclei count, 48 h.
The nature of assay [2]: survival rescue of mitochondrial mutant cells in low glucose, primary screen, MELAS cybrids, Rieske KO mouse fibroblasts, CellTiter-Glo (AID 1508586;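 also: z relative to plate mean and SD of compound and empty wells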). (In general: ATP-based viability assays read luminescence as a measure of living cells.)
Setting [3] is: stronger effect = lower value, cell number ratio, induced over uninduced.
The mark [4] stands for this setting: measured here: relative caspase fold change +Dox/-Dox.
[5] abbreviates: measured here: total cells with miR-34 induction, stronger effect = lower value.
The mark [6] stands for this setting: measured here: total cells without miR-34 induction.
[7] abbreviates: MELAS cybrid survival, CellTiter-Glo 48 h, stronger effect = higher value.
Where [8] appears, read: Rieske KO mouse fibroblast survival, CellTiter-Glo 72 h.

Molecules are shown by their SMILES. “And” between values parts separate entries of the source, which are not always exact repeats. Equal entries are not always repeated. The source made the active and inactive calls.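 The calls were made as follows, unless noted: active = mean z-score across replicates of 1.96 or higher in either the MELAS or the Rieske mutant cell line; inactive = the rest.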
Also: test concentration not given here.

As to `CNC1C(O)C(NC)[C@H]2O[C@@]3(O)C(=O)CC(C)O[C@H]3O[C@@H]2C1O` (stereo partly specified), the fold change is 1.01 (inactive) in assay [1] (setting [3]) and 0.997 in assay [1] (setting [4]). Also, the cell count is 9590 in assay [1] (setting [5]) and 9460 in assay [1] (setting [6]). Further, the z-score in assay [2] (setting [7]) was -0.277 (inactive); in assay [2] (setting [8]), 0.762.

For `O=C1C(Cc2ccc(O)cc2)N2C(=O)CCN(C(=O)NCc3ccccc3)[C@H]2CN1Cc1cccc2ccccc12` (stereo partly specified), the fold change was 1.06 (inactive) in assay [1] (setting [3]) and 0.528 in assay [1] (setting [4]). The cell count in assay [1] (setting [5]) was found to be 2850; in assay [1] (setting [6]), 2690. Besides, the z-score in assay [2] (setting [7]) was -0.585 (inactive); in assay [2] (setting [8]), -0.172.

In the case of `CC(C)CC(NC(=O)CNC(=O)c1cc(Cl)ccc1Cl)B1OC(=O)CC(CC(=O)O)(C(=O)O)O1` (stereo unspecified), the values for the fold change in assay [1] (setting [3]) and in assay [1] (setting [4]) were 0.814 (inactive) and 0.899, respectively. Besides, the cell count came to 1600 in assay [1] (setting [5]) and 1960 in assay [1] (setting [6]). For the same molecule, the z-score in assay [2] (setting [7]) was -0.37 (inactive); in assay [2] (setting [8]) it was -3.79.

Turning to `CC1(C)CCC[C@@]2(C)[C@H]3CC(=O)O[C@]3(C)CC[C@@H]12`, the fold change in assay [1] (setting [3]) was 0.913 (inactive); in assay [1] (setting [4]), 0.659. In addition, the cell count in assay [1] (setting [5]) worked out at 9360; in assay [1] (setting [6]), 10200. Further, the values for the z-score in assay [2] (setting [7]) and in assay [2] (setting [8]) were -0.354 (inactive) and 1.06, respectively.

On to `CCC(C)(C)C(=O)OC1CC(C)C=C2C=CC(C)C(CC[C@@H]3CC(O)CC(=O)O3)[C@H]21` (stereo partly specified), for which the fold change was 1.33 (inactive) in assay [1] (setting [3]) and 0.766 in assay [1] (setting [4]). The cell count stood at 2960 in assay [1] (setting [5]) and 2220 in assay [1] (setting [6]). Moreover, the values for the z-score in assay [2] (setting [7]) and in assay [2] (setting [8]) were 1.26 (inactive) and -1.5, respectively.

Consider `C=C(C)C1CC[C@]2(C(=O)O)CC[C@]3(C)[C@H](CC[C@@H]4[C@@]5(C)CCC(O)C(C)(C)[C@@H]5CC[C@]43C)[C@@H]12` (stereo partly specified), for which the figures for the fold change in assay [1] (setting [3]) and in assay [1] (setting [4]) were 0.87 (inactive) and 0.918, respectively. In addition, the values for the cell count in assay [1] (setting [5]) and in assay [1] (setting [6]) were 6780 and 7790, respectively. Moreover, the z-score in assay [2] (setting [7]) was -0.0804 (inactive); in assay [2] (setting [8]) it was -0.141.

With `NC(=O)NN=Cc1ccc([N+](=O)[O-])o1`, the fold change is 0.88 (inactive) in assay [1] (setting [3]) and 0.871 in assay [1] (setting [4]). Moreover, the cell count was found to be 7280 in assay [1] (setting [5]) and 8270 in assay [1] (setting [6]). Besides, the figures for the z-score in assay [2] (setting [7]) and in assay [2] (setting [8]) were -0.0834 (inactive) and -0.616, respectively.

Regarding `CC(=Cc1ccccc1)C=C1SC(=S)N(CC(=O)O)C1=O`, the fold change in assay [1] (setting [3]) is 0.909 (inactive); in assay [1] (setting [4]), 0.759. Also, the results for the cell count in assay [1] (setting [5]) and in assay [1] (setting [6]) were 8290 and 9130, respectively. For the same molecule, the z-score was -0.0963 (inactive) in assay [2] (setting [7]) and 0.707 in assay [2] (setting [8]).

For the molecule `CC(CCC(=O)O)[C@H]1CC[C@H]2[C@@H]3C(O)C[C@@H]4CC(O)CC[C@]4(C)[C@@H]3CC[C@]12C` (stereo partly specified), the figures for the fold change in assay [1] (setting [3]) and in assay [1] (setting [4]) were 0.91 (inactive) and 1.28, respectively. The cell count in assay [1] (setting [5]) worked out at 8880; in assay [1] (setting [6]), 9760. The results for the z-score in assay [2] (setting [7]) and in assay [2] (setting [8]) were -0.306 (inactive) and 0.756, respectively.

With `NCc1c[nH]c(=S)n1C1CCc2c(F)cc(F)cc2C1` (stereo unspecified), the fold change in assay [1] (setting [3]) is 0.817 (inactive); in assay [1] (setting [4]), 2.13. In addition, the cell count in assay [1] (setting [5]) came to 7940; in assay [1] (setting [6]) it was 9720. The z-score is -0.197 (inactive) in assay [2] (setting [7]) and -0.149 in assay [2] (setting [8]).

For the molecule `O=C(O)C(S)=Cc1c[nH]c2ccc(F)cc12`, the figures for the fold change in assay [1] (setting [3]) and in assay [1] (setting [4]) were 0.952 (inactive) and 0.47, respectively. In addition, the cell count in assay [1] (setting [5]) turned out to be 7180; in assay [1] (setting [6]) it was 7550. The results for the z-score in assay [2] (setting [7]) and in assay [2] (setting [8]) were -0.325 (inactive) and -0.491, respectively.

As for `Cc1ccc(-c2c(-c3nn(C)c4ncnc(N5CCC(N6CCCCC6)C5)c34)cnn2C)cc1` (stereo unspecified), the results for the fold change in assay [1] (setting [3]) and in assay [1] (setting [4]) were 0.989 (inactive) and 0.458, respectively. Also, the cell count stood at 8040 in assay [1] (setting [5]) and 8120 in assay [1] (setting [6]). Moreover, the z-score in assay [2] (setting [7]) was -0.254 (inactive); in assay [2] (setting [8]) it was -0.0628.

On to `Cc1ccc(-n2sc(=O)n(Cc3ccc(F)cc3)c2=O)cc1`, for which the fold change in assay [1] (setting [3]) is 0.959 (inactive); in assay [1] (setting [4]), 0.337. The cell count in assay [1] (setting [5]) turned out to be 8430; in assay [1] (setting [6]) it was 8790. The values for the z-score in assay [2] (setting [7]) and in assay [2] (setting [8]) were -0.268 (inactive) and -0.132, respectively.

Take `OCC(O)C(O)C(O)C(O)CO` (stereo unspecified): the fold change is 0.977 (inactive) and 0.927 (inactive) in assay [1] (setting [3]); 0.781 and 0.815 in assay [1] (setting [4]). The cell count is 7830 and 9620 in assay [1] (setting [5]); 8020 and 10400 in assay [1] (setting [6]). In addition, the z-score in assay [2] (setting [7]) was -0.426 (inactive) and -0.241 (inactive); in assay [2] (setting [8]), -0.124 and 0.173.

With `CC(C=CC1=C(C)CCCC1(C)C)=CC=CC(C)=CC(=O)O`, the fold change in assay [1] (setting [3]) was 0.957 (inactive) and 0.887 (inactive); in assay [1] (setting [4]) it was 0.963 and 0.861. Further, the cell count in assay [1] (setting [5]) is 6860 and 8040; in assay [1] (setting [6]), 7170 and 9070. The z-score in assay [2] (setting [7]) was -0.296 (inactive) and 0.176 (inactive); in assay [2] (setting [8]), 0.231 and 0.975.

With `CNC(C)C(=O)NC(C(=O)N1CCCC1C(=O)Nc1snnc1-c1ccccc1)C1CCCCC1` (stereo unspecified), the fold change is 0.982 (inactive) in assay [1] (setting [3]) and 0.55 in assay [1] (setting [4]). For the same molecule, the values for the cell count in assay [1] (setting [5]) and in assay [1] (setting [6]) were 8360 and 8510, respectively. Also, the z-score is -0.276 (inactive) in assay [2] (setting [7]) and -0.145 in assay [2] (setting [8]).
